From PubChem BioAssay
The source made the active and inactive calls.

Legend:
[1] = binders of probe aFSTL3 on microarray, primary screen, stem cell growth factor project, biochemical, small-molecule microarray, fluorescence 635/667 (AID 1064); conditions: higher = more signal;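 also: measures binding of the biotinylated anti-FSTL3 antibody to printed compounds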
[2] = binders from COS7 lysate, DM2A8 probe, primary screen, torsin A project, cell lysate, small-molecule microarray, fluorescence 635/667 (AID 1065); conditions: higher = more signal, COS7 lysate expressing mutant human TOR1A
[3] = binders of probe aFGF2 on microarray, primary screen, stem cell growth factor project, biochemical, small-molecule microarray, fluorescence 635/667 (AID 1067); conditions: higher = more signal;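 also: measures binding of biotinylated aFGF2 protein to printed compounds on slides; z-score merges feature fluorescence and signal-to-noise across triplicate slides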
[4] = binders of probe aFGF10 on microarray, primary screen, stem cell growth factor project, biochemical, small-molecule microarray, fluorescence 635/667 (AID 1071); conditions: higher = more signal;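 also: score merges 667 nm spot intensity and signal to noise from triplicate slides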
[5] = target: Neurogenic locus notch homolog protein 2 (Homo sapiens) (UniProt Q04721); assay: Notch2 binders on small-molecule microarrays, primary screen, biochemical, small-molecule microarray, 635 nm fluorescence, stem cell growth factors (AID 1073); conditions: Notch2 binding, higher = more signal
Neurogenic locus notch homolog protein 2 (Homo sapiens), sequence (Q04721 whole entry, looked up, canonical isoform): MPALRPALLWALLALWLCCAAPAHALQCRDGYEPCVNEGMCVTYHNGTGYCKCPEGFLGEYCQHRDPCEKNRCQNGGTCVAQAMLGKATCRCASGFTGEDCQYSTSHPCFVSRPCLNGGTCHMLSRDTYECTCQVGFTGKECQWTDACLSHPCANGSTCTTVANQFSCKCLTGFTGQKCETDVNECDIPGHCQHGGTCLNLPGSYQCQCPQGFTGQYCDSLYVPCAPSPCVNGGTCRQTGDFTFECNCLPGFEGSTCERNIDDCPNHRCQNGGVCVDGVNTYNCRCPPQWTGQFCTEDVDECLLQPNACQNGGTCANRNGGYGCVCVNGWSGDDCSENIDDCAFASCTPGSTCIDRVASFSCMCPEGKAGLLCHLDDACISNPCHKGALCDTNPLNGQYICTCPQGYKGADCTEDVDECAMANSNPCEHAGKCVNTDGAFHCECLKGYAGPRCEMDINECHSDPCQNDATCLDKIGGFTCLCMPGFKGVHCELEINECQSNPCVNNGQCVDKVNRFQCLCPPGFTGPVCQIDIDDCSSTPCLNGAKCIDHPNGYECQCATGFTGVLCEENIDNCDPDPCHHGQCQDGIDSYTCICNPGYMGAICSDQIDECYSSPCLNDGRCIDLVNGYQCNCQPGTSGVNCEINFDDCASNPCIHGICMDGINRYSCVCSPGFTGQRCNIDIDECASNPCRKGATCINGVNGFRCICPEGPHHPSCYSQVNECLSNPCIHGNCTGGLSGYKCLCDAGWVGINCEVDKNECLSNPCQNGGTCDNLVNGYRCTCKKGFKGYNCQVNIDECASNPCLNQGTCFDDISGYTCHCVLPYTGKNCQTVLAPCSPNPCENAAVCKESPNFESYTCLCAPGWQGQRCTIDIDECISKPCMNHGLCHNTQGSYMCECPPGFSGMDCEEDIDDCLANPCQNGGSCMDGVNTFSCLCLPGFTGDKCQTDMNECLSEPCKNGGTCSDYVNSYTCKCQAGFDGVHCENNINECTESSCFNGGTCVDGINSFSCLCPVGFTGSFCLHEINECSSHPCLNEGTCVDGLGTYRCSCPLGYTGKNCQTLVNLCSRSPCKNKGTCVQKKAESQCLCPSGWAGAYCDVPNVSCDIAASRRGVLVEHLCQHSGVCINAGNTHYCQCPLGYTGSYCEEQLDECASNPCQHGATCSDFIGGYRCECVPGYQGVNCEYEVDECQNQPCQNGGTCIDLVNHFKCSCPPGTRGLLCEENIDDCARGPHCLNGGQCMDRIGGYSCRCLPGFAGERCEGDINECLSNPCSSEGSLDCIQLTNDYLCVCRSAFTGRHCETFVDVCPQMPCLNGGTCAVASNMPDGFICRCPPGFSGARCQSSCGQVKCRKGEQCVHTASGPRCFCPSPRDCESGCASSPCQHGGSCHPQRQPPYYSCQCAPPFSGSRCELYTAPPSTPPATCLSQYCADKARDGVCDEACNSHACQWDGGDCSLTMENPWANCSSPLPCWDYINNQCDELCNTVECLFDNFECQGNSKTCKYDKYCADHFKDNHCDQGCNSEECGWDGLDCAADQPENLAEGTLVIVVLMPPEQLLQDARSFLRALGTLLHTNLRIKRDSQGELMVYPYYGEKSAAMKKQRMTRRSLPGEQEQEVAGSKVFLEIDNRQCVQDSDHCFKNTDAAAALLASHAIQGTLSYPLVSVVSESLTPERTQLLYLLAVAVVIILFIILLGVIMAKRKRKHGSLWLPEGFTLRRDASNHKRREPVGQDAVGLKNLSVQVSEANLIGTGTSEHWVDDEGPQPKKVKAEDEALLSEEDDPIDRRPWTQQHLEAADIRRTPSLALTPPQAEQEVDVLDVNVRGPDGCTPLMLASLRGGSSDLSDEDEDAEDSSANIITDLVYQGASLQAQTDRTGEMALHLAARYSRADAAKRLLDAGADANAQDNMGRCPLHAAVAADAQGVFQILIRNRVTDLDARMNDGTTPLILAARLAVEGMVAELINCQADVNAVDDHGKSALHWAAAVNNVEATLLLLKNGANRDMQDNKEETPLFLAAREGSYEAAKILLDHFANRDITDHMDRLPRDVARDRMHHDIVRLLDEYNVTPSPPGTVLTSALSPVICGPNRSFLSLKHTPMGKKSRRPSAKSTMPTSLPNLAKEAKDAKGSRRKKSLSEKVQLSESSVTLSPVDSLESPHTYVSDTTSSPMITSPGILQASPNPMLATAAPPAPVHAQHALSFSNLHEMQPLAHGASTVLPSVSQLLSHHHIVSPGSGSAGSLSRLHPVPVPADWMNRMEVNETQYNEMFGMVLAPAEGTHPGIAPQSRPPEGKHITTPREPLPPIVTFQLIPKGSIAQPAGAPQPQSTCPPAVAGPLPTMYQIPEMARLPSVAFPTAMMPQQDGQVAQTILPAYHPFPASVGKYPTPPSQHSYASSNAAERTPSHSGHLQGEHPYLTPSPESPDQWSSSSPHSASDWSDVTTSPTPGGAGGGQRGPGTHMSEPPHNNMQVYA

[6] = target: Pro-neuregulin-1, membrane-bound isoform (Homo sapiens) (UniProt Q02297); assay: NRG1 binders on small-molecule microarrays, primary screen, psychiatric disease protein project, biochemical, small-molecule microarray, fluorescence 635/667 (AID 1075); conditions: NRG1 binding, 635 nm fluorescence, higher = more signal;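 also: score combines 667 nm spot fluorescence with signal to noise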
Pro-neuregulin-1, membrane-bound isoform (Homo sapiens), sequence (Q02297 whole entry, looked up, the tested form may be a part, canonical isoform): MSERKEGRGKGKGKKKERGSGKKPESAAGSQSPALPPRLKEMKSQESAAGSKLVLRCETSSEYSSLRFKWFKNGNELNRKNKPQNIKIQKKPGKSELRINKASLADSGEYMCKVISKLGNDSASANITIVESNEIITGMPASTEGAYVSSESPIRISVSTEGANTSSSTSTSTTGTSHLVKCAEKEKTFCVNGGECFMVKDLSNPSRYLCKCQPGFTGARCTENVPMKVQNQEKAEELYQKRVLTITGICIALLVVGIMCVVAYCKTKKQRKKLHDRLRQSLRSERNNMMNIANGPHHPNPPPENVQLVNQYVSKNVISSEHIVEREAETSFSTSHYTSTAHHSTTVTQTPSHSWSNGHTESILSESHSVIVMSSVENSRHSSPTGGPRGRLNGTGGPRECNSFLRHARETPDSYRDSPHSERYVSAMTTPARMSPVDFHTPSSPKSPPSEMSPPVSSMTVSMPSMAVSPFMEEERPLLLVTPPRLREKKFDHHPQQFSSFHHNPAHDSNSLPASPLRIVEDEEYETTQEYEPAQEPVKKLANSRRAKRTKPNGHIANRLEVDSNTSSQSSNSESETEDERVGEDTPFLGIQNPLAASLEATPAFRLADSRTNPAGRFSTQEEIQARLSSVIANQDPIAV

[7] = system: Neuregulin-1 EGF-like domain; assay: binders of neuregulin-1 EGF-like domain, primary screen, biochemical, small-molecule microarray, 635 nm fluorescence (AID 1081); conditions: small-molecule microarray binding, higher = more signal;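 also: binding of the protein to compounds printed on small-molecule microarray slides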
[8] = FRG1 promoter luciferase signal modulators, primary screen, FRG1 inhibition for FSHD, cell-based, C2C12 myotubes, firefly/Renilla luciferase, luminescence (AID 1084); conditions: higher = more signal, called active from +8 up or from −8 down
[9] = binders of probe aFST on microarray, primary screen, stem cell growth factor project, biochemical, small-molecule microarray, fluorescence 635/667 (AID 1086); conditions: higher = more signal;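 also: score merges 667 nm fluorescence with signal-to-noise of each printed compound spot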
[10] = binders of probe aHhip on microarray, primary screen, stem cell growth factor project, biochemical, small-molecule microarray, fluorescence 635/667 (AID 1087); conditions: higher = more signal;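 also: score merges spot fluorescence at 667nm with spot signal to noise ratio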
[11] = system: PRMT1 (protein arginine N-methyltransferase 1); assay: PRMT1 binders on small-molecule microarrays, primary screen, biochemical, small-molecule microarray, 635 nm fluorescence (AID 1088); conditions: small-molecule microarray binding, higher = more signal;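 also: binding of Prmt1 protein to compounds spotted on small-molecule microarray slides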
[12] = yeast growth modulation, basal conditions, primary screen, YJM789 clinical isolate, OD600, 24 h (AID 1089);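 also: growth of clinical yeast isolate S. cerevisiae YJM 789 seeded 1000 cells per well; test concentration not given here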; conditions: S. cerevisiae YJM789 growth, higher = more signal, called active from +8 up or from −8 down
[13] = fission yeast growth modulation, primary screen, strain 972, OD600, 24 h, no modulator (AID 1090);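 also: basal condition with compound alone and no growth modifier present; test concentration not given here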; conditions: S. pombe 972 growth, higher = more signal, called active from +8 up or from −8 down
[14] = S. cerevisiae growth modulation with rapamycin, primary screen, strain BY4716, OD600, 96 h (AID 1091); conditions: higher = more signal, called active from +8 up or from −8 down; also: test concentration not given here
[15] = target: Torsin-1A-interacting protein 2 (Homo sapiens) (UniProt Q8NFQ8); assay: LULL1 binders on small-molecule microarray, primary screen, cell lysate, human LULL1 lysate, 635/667 nm fluorescence (AID 1092); conditions: hLULL1 lysate binding, 635 nm fluorescence, higher = more signal;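 also: probe is lysate of COS7 cells overexpressing human LULL1; score merges per-feature 667 nm fluorescence with signal-to-noise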
Torsin-1A-interacting protein 2 (Homo sapiens), sequence (Q8NFQ8 whole entry, looked up): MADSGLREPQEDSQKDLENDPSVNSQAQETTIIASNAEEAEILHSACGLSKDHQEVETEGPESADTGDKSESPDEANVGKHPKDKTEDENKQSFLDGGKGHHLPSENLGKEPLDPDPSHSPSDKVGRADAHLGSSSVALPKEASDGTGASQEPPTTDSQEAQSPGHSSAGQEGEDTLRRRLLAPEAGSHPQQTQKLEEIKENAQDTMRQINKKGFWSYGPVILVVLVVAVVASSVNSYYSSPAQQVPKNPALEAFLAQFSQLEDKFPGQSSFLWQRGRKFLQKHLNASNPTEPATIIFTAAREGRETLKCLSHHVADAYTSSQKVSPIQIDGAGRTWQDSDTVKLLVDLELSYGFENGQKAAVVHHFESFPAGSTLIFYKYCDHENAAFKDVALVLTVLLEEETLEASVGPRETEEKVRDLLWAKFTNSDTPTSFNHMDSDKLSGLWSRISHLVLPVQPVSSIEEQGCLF

[16] = E. coli growth modulation, two-sided OD650, primary screen, E. coli filamentation project, strain DRC41, 24 h (AID 1093); conditions: OD650, 24 h, higher = more signal, called active from +8 up or from −8 down;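 also: MC1000 strain lacking acrAB efflux and sulA so SOS filamentation is blocked; test concentration not given here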
[17] = small-molecule microarray binders of probe aLefty2, primary screen, biochemical, biotinylated probe, 635/667 nm fluorescence (AID 1094); conditions: higher = more signal;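 also: score merges spot fluorescence near 667 nm with spot signal-to-noise ratio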
[18] = system: Noggin (protein binding on small-molecule microarray); assay: Noggin binders on small-molecule microarray, primary screen, biochemical, 635/667 nm fluorescence (AID 1095); conditions: 635 nm fluorescence, higher = more signal;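 also: score merges 667 nm feature fluorescence with signal to noise over triplicate slides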
[19] = target: Neurogenic locus notch homolog protein 3 (Homo sapiens) (UniProt Q9UM47); assay: NOTCH3 binders on small-molecule microarray, primary screen, biochemical, 635/667 nm fluorescence (AID 1096); conditions: NOTCH3 binding, 635 nm fluorescence, higher = more signal
[20] = small-molecule microarray binders of probe aEGFR, primary screen, biochemical, biotinylated probe, 635/667 nm fluorescence (AID 1097); conditions: higher = more signal;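 also: probe is a biotinylated anti-EGFR antibody binding compounds printed on slides; score combines fluorescence near 667 nm and signal to noise of each spot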

Compound	composite z-score [1]	composite z-score [2]	composite z-score [3]	composite z-score [4]	composite z-score [5]	composite z-score [6]	composite z-score [7]	z-score [8]	composite z-score [9]	composite z-score [10]	composite z-score [11]	z-score [12]	z-score [13]	z-score [14]	composite z-score [15]	z-score [16]	composite z-score [17]	composite z-score [18]	composite z-score [19]	composite z-score [20]
C=C(COC)C(=O)CC[C@H](OC(=O)c1ccccc1-c1ccccc1C(=O)O)c1ccccc1OCCO	0.181	0.607	-0.129	0.247	-0.453	0.867	0.761	-0.621 (inactive)	-0.0824	-0.16	1.56	-0.0355 (inactive)	-1.37 (inactive)	-1.08 (inactive)	1.13	1.4 (inactive)	-0.235	0.877	0.385	-0.155
C=CCC(OC(C)=O)[C@@H]1[C@@H](N(Cc2cccc3ccccc23)C(=O)c2cccc3ccccc23)c2cc(OCCCO)ccc2N1C(=O)Cc1ccc(OC)cc1 (stereo not given in full)	-0.0733	-0.136	-0.0569	0.108	0.568	0.123	0.193	-1.64 (inactive)	0.03	-0.0994	0.435	-1.17 (inactive)	-1.59 (inactive)	-0.8 (inactive)	1.52	2.09 (inactive)	-0.121	0.0439	0.171	0.0073
CCCCC(=C=CC[C@@H](O)c1ccc(OCCO)cc1)C[C@@H](O)c1cc(Cl)cc(Cl)c1O	-0.12	0.0464	-0.0924	0.458	-0.0054	1.26	0.597	-2.98 (inactive)	0.0049	0.0007	0.21	-2.58 (inactive)	-6.3 (inactive)	-1.39 (inactive)	1.36	1.97 (inactive)	-0.057	0.988	-0.174	0.24
COC(=O)c1c2oc(c1C(=O)OC)C(=O)N[C@@H](C(C)C)Cn1nncc1C1(CCCCC1)NC(=O)N[C@H](CO)CC2	-0.07	0.178	-0.129	0.147	-0.294	0.969	0.625	-0.993 (inactive)	-0.103	0.0373	-0.143	0.0957 (inactive)	-0.99 (inactive)	-0.787 (inactive)	2.02	2.28 (inactive)	-0.208	-0.494	-0.373	-0.144
O=C1O[C@H](c2ccccc2)[C@H](c2ccccc2)N2[C@H]1[C@@H](C(=O)Nc1nc3ccccc3s1)[C@]1(C(=O)Nc3ccc(C#CCCO)cc31)[C@H]2c1ccccc1OCCO	-0.246	1.25	-0.038	0.502	1.35	1.69	1.06	-1.51 (inactive)	0.599	0.0757	1.47	0.764 (inactive)	-1.98 (inactive)	2.62 (inactive)	2.85	2.96 (inactive)	0.0459	0.244	0.912	0.0381
